Measured values published in the supplement of paper PMC6555819.

These sequences were tested on LXRa:RXRa (NR concentration 270 nM, RXRa partner concentration 90 nM) (assay: PBM binding z-score (relative to random genomic background probes); higher = stronger binding; sequences stand for … in GC…GCGATTGACAGCGTAGAATGAAGG).
Method in brief: (§1)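 Antibodies against each partner of ligand-free nuclear receptor dimers (one per run) detected binding on custom Agilent 4×180K protein-binding microarrays after 1 h incubation. The double-stranded probes had 34-nt variable regions carrying direct-repeat seeds, single-nucleotide variants, half-site ablations and random human genomic background sequences. Binding z-scores, from regression-normalized fluorescence, use the random background probes as reference.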

Sequence | PBM binding z-score
CCAGACAGGTGAGAAGGGAACTCAGCCTCGATTA | -0.0473
ACTCGGAGGACAAAGGTCTGAGCTACGCCAGTGA | -0.415
ACCTCTAGGTAACCAAGTTCAGTGAATGCCGAAC | 0.537
AATACAGGGTCATCGTAGGCCGGAGTACGCACAG | 6.14
CCACCAAGGTGAACAAGGTCGTTGATTACTATTC | 1.57
CCGAGTAGGTTATGGCGCATTCAGGCAACGGTGA | 0.163
ACTTACGGGTCAACGAGGGTATAGCACGCGTATA | 4.31
CGTCCAAGGTCAGAGAGGTCAGTCAATGCCGAGT | 5.49
CAAACTAGGTCAAGAGGTTAAAGTCCGCTTCCCG | 4.32
TCTAGCAGGCCAGAGAGTCACTCAAGAGGTACGG | 0.066
TCTTTTAGATCAAAGGTTAAGAAAGCCGAAGCCT | 2.05
CAAACTTGGTCAAGGTCAAAGTCGGTTTGTGCCA | 4.38
GCGACTGTGGCATCAGCAGGTTACCATAACTTAA | -0.391
ATCGAAAGGTCGAGGAGAGTATAGAGAAAGGGAA | 3.26
CATACAGGGTCAGCTAGGCCACAGTAGGGACGGC | 3.07
TCATATAGGAAAATGCTAGGTGAAAGTCCGATCT | 0.845
CCTCGGAGGACAGAACGTCAGAGCTGTCCGCTTT | -0.498
CCGACTGGGGCATAAGGTTACCATGAGCCAGCCC | 1.36
TCTTGTAGATCAAGCAGGTTTAGAAAGCCTGAGT | 0.0459
GGAACGAGGGCAAGTTGATGGCAGAGTTTGATGG | 0.592

Sequence | PBM binding z-score
CCTCGGAGGACAACAGGTGGTCAGAGCTGCCAGA | -0.519
TCGAGTAGGTTCCCAATGGGGCATTCAGCTTTCT | -0.384
TCGAATAGGTTAGTCGGGGCATTCAGCCAACATA | 0.608
TCGAGTAGGTTACCAATGGGGTATTCAGCTTTCT | 0.749
CAAACTAGTTCAAGGTCAAAGTCGGTTTGTGCCA | 5.81
CGAACTAGGTCATCCAGGACAGCGAATACATTGA | 2.55
ATACCAAAGTGATCGTGAGGTCGTTGATACTAAC | 0.707
ACCTCTAGGTAAGACTCAGTTCAGTGAAGAACGC | -0.143
TCATATAGGTAAAATGTGAAAGTCGGTGTGGTAA | 0.902
CCGACTGGGGCAGAAAGGTTACCATCCCATCCGG | 0.742
TGGAGTAGGTTAGGGGCATTCAGAATGGCGTCGA | 0.934
CCTACTGGGCCAAAGTCATTGATCAGTCAAAGCA | -0.266
ATTCGGAGGACAAAGGTCAGAGCTACGCCAGTGA | 4.26
ATACCAAGGTGATCGTGAGGTCGTTGAGACTAAC | 1.27
GCTAGCAGGCCAGTTGGGTCACTCAATGACGGGC | -0.319
CCTACTGGGCCCAAAAGGTCATTGATGCCGATAA | 4.84
AGAACGAGGGCACGATGAGTTGATAGCAGAGTAG | 0.721
TCATATAAGTAATACAGGTGAAAGTCGGCATCTA | 1.22
ATCGAAATGTCGACGAGGTGAGTATACACCGTTT | -0.263
TCTCGGAGGACACGAAAGGTCAGAGCTCGACATC | 3.71

These sequences were tested on LXRa homodimer (NR concentration 270 nM) in the same assay as above.
Method in brief: as §1

Sequence | PBM binding z-score
CCAGACAGGTGAGAAGGGAACTCAGCCTCGATTA | 0.111
ACTCGGAGGACAAAGGTCTGAGCTACGCCAGTGA | -0.354
ACCTCTAGGTAACCAAGTTCAGTGAATGCCGAAC | 0.553
AATACAGGGTCATCGTAGGCCGGAGTACGCACAG | 2.19
CCACCAAGGTGAACAAGGTCGTTGATTACTATTC | 0.468
CCGAGTAGGTTATGGCGCATTCAGGCAACGGTGA | -0.0103
ACTTACGGGTCAACGAGGGTATAGCACGCGTATA | 0.258
CGTCCAAGGTCAGAGAGGTCAGTCAATGCCGAGT | 3.45
CAAACTAGGTCAAGAGGTTAAAGTCCGCTTCCCG | 2.01
TCTAGCAGGCCAGAGAGTCACTCAAGAGGTACGG | -0.75
TCTTTTAGATCAAAGGTTAAGAAAGCCGAAGCCT | 0.26
CAAACTTGGTCAAGGTCAAAGTCGGTTTGTGCCA | 2.94
GCGACTGTGGCATCAGCAGGTTACCATAACTTAA | -0.237
ATCGAAAGGTCGAGGAGAGTATAGAGAAAGGGAA | 0.202
CATACAGGGTCAGCTAGGCCACAGTAGGGACGGC | -0.102
TCATATAGGAAAATGCTAGGTGAAAGTCCGATCT | 0.237
CCTCGGAGGACAGAACGTCAGAGCTGTCCGCTTT | -0.707
CCGACTGGGGCATAAGGTTACCATGAGCCAGCCC | -0.247
TCTTGTAGATCAAGCAGGTTTAGAAAGCCTGAGT | -0.387
GGAACGAGGGCAAGTTGATGGCAGAGTTTGATGG | -0.0865

Sequence | PBM binding z-score
CCTCGGAGGACAACAGGTGGTCAGAGCTGCCAGA | -0.443
TCGAGTAGGTTCCCAATGGGGCATTCAGCTTTCT | -0.577
TCGAATAGGTTAGTCGGGGCATTCAGCCAACATA | -0.0621
TCGAGTAGGTTACCAATGGGGTATTCAGCTTTCT | -0.345
CAAACTAGTTCAAGGTCAAAGTCGGTTTGTGCCA | 6.22
CGAACTAGGTCATCCAGGACAGCGAATACATTGA | 0.58
ATACCAAAGTGATCGTGAGGTCGTTGATACTAAC | 0.848
ACCTCTAGGTAAGACTCAGTTCAGTGAAGAACGC | -0.072
TCATATAGGTAAAATGTGAAAGTCGGTGTGGTAA | 0.119
CCGACTGGGGCAGAAAGGTTACCATCCCATCCGG | -0.151
TGGAGTAGGTTAGGGGCATTCAGAATGGCGTCGA | 0.271
CCTACTGGGCCAAAGTCATTGATCAGTCAAAGCA | -0.412
ATTCGGAGGACAAAGGTCAGAGCTACGCCAGTGA | 1.79
ATACCAAGGTGATCGTGAGGTCGTTGAGACTAAC | 0.536
GCTAGCAGGCCAGTTGGGTCACTCAATGACGGGC | -0.976
CCTACTGGGCCCAAAAGGTCATTGATGCCGATAA | 3.68
AGAACGAGGGCACGATGAGTTGATAGCAGAGTAG | -0.147
TCATATAAGTAATACAGGTGAAAGTCGGCATCTA | 0.589
ATCGAAATGTCGACGAGGTGAGTATACACCGTTT | -0.442
TCTCGGAGGACACGAAAGGTCAGAGCTCGACATC | 3.02
